Wnt bcat act: activators of Wnt/beta-catenin signaling; actives 1.2% (n = 300,000); activation, % at 9.35 µM; Wnt/beta-catenin reporter cell assay, activator, plate reader; in the data active = activation above about 30%, passing the limit was not always enough; inconclusive = no clear call, values can overlap the other calls;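 also: 0% = neutral control wells and 100% = positive control wells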
MITF TRPM1 HTS: increases MITF-driven TRPM1 promoter luciferase signal; SK-MEL-5 TRPM1-promoter luciferase, 24 h; % of positive control, neutral wells = 0; activation, % at 12.5 µM; actives 0.75% (n = 300,000);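 active = mean activation of at least 80% with every replicate also reaching 80%; inconclusive = mean reaches 80% but some replicate falls short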;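 also: 0% = neutral control wells and 100% = parthenolide positive control wells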
esBAF inh: SWI/SNF esBAF complex inhibition. mouse ES cells, Bmi1-luciferase knock-in reporter, 24 h; 100% = twice the neutral-well signal. reporter increase, % at 12.5 µM. actives 2% (n = 350,000). AID 602393; in the data active = activation above about 40%; inconclusive = no clear call, values can overlap the other calls;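 also: 0% = median of the plate's neutral control wells and 100% = double that signal; a rise in the Bmi1 reporter signal indicates esBAF inhibition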
rRNA inh HTS: inhibitors of bacterial rRNA selective over humanized ribosomes. actives 1.6% (n = 350,000). E. coli WT GFP vs humanized-ribosome RFP mutants, fluorescence, 24 h; stronger effect = lower value; DMSO median 0, no signal -100. GFP signal change (wild-type ribosome), % (concentration not given with the values);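 active = significant combined selectivity score with lowered wild-type GFP, culture density cut under 30%, mutant RFP and density less affected; inactive = any of these conditions unmet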
AF4-AF9 inh: inhibitors of human MLL-AF4/AF9 interaction | P42568 | AlphaScreen, biotin-AF4 peptide binding to FLAG-AF9 | inhibition, % at 10 µM | actives 0.47% (n = 350,000);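 active = every replicate reaching a set inhibition limit, whatever the replicate mean, cut at about 25% in these data; inconclusive = mean inhibition reaches that limit but some replicates miss it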;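 also: 0% = plate neutral control median and 100% = total signal loss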
Target sequence (P42568 whole entry, looked up): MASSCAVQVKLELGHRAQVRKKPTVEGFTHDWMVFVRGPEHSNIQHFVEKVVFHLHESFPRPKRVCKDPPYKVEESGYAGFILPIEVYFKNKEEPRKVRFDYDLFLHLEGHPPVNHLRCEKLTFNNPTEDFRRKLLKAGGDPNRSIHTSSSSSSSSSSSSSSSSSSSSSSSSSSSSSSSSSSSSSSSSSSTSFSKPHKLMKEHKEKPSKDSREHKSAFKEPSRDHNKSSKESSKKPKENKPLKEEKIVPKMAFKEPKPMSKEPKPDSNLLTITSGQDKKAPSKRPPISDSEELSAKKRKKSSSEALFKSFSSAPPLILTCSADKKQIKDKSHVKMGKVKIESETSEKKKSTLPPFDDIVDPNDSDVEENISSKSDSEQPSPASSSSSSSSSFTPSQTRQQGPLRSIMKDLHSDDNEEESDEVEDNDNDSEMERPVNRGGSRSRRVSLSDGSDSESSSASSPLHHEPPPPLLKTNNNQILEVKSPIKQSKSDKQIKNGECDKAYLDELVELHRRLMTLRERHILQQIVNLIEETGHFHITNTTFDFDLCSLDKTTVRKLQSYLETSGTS
* = called active by the depositor. In the library only some 3.7% were active in any assay of this set; here they are far more common.

What do the screens show for `CC(=O)Nc1ccc2c(c1)C(=Nc1ccccc1)c1ccccc1-2`?
Wnt bcat act: 10.2; MITF TRPM1 HTS: 5.6; esBAF inh: 33.8; rRNA inh HTS: -5.2; AF4-AF9 inh: 5.2

How did O=C(C1CCC1)N1CCCCN2[C@H](C1)[C@H](c1ccc(C#CC3(O)CCCC3)cc1)[C@@H]2CO do in these assays?
esBAF inh: 5.4; rRNA inh HTS: -0.8; AF4-AF9 inh: 1.0

Results for Cc1ccc2ncnc(Nc3ccc(C)c(C)c3)c2c1 ?
Wnt bcat act: 1.6; MITF TRPM1 HTS: -1.1; esBAF inh: 5.2; rRNA inh HTS: -27.4*; AF4-AF9 inh: 1.3

Results for CC(=O)N1[C@@H]2Cn3c(ccc(-c4cccc(F)c4)c3=O)[C@H]1[C@@H](C(=O)NCC1CC1)[C@@H]2CO ?
esBAF inh: -0.8; rRNA inh HTS: 3.8; AF4-AF9 inh: -0.5

What do the screens show for `CCOC(=O)C1(Cc2cccc(OC)c2)CCCN(S(=O)(=O)N(C)C)C1` (stereo not drawn)?
Wnt bcat act: -1.4; MITF TRPM1 HTS: -8.8; esBAF inh: -3.7; rRNA inh HTS: 7.2; AF4-AF9 inh: -1.2

Results for c1ccc2c(c1)CC/C2=N/Nc1nc2ccccc2[nH]1 ?
Wnt bcat act: 7.1; MITF TRPM1 HTS: 82.0*; esBAF inh: 6.3; AF4-AF9 inh: 3.6

What do the screens show for `COC(=O)COc1ccc2c(=O)c(-c3ccccc3)coc2c1`?
Wnt bcat act: 1.3; esBAF inh: 1.6; rRNA inh HTS: -0.4; AF4-AF9 inh: -4.5

How did Nc1cc2c(cc1Cl)-c1ccc(Cl)cc1C2 do in these assays?
Wnt bcat act: 6.1; esBAF inh: 58.9*; rRNA inh HTS: 3.8; AF4-AF9 inh: 1.4

How did CC(C)(C)c1ccc(C(=O)c2c[nH]c(C(=O)NCc3cccnc3)c2)cc1 do in these assays?
esBAF inh: 55.0*

How did Cc1ccccc1-c1nnc(CS(=O)(=O)c2ccccc2)o1 do in these assays?
Wnt bcat act: -3.1; MITF TRPM1 HTS: 103.2*; esBAF inh: 15.5; rRNA inh HTS: -3.0; AF4-AF9 inh: -0.1

What do the screens show for `O=C(Nc1nncs1)c1cccc(S(=O)(=O)N2CCOCC2)c1`?
Wnt bcat act: 1.0; MITF TRPM1 HTS: 12.5; esBAF inh: -1.8

What do the screens show for `Cc1ccc(C)c(-c2csc(Nc3ncccn3)n2)c1`?
Wnt bcat act: 9.9; MITF TRPM1 HTS: 14.7; esBAF inh: 16.9; rRNA inh HTS: 6.3; AF4-AF9 inh: 0.1

What do the screens show for `COc1ccc(C(=O)NCC(=O)N/N=C/c2ccc(C)o2)cc1OC`?
Wnt bcat act: 0.0; MITF TRPM1 HTS: 1.8; esBAF inh: -0.6; AF4-AF9 inh: -3.2

How did Cn1c(SCc2cccc(Br)c2)nc2ccccc2c1=O do in these assays?
Wnt bcat act: -3.9; MITF TRPM1 HTS: -2.1; esBAF inh: -0.5; rRNA inh HTS: -3.6; AF4-AF9 inh: -19.4

How did O=C(c1ccccc1)c1cc[n+]([O-])cc1 do in these assays?
Wnt bcat act: -2.9; esBAF inh: -0.2

Results for CCc1sc(N2[C@H](C#N)[C@H](c3ccccc3-c3cccc(C)c3)[C@H]2CO)nc1C ?
rRNA inh HTS: 6.5; AF4-AF9 inh: -3.2

Results for O=C(/C=C/c1ccco1)NCc1ccc2c(c1)OCO2 ?
Wnt bcat act: -1.8; MITF TRPM1 HTS: -10.7; esBAF inh: 1.3; rRNA inh HTS: 4.8; AF4-AF9 inh: -26.0

What do the screens show for `CCOC(=O)c1cc(C)n(-c2ccc(Cl)cc2)c1C`?
Wnt bcat act: 1.5; MITF TRPM1 HTS: -1.4; rRNA inh HTS: -23.3*; AF4-AF9 inh: 0.4

Results for CCCS(=O)(=O)NC(=O)C1(C)CCCN(C(=O)c2ccccc2)C1 (stereo not drawn) ?
Wnt bcat act: 5.0; esBAF inh: -4.9; rRNA inh HTS: 14.1; AF4-AF9 inh: -2.4

How did O=[N+]([O-])c1ccc(C=NN2CCCCCC2)cc1 do in these assays?
Wnt bcat act: 59.9*; MITF TRPM1 HTS: 40.6; esBAF inh: 69.2*; rRNA inh HTS: 0.3; AF4-AF9 inh: 35.0*

How did Cn1c(SCC(=O)c2ccccc2)nnc1-c1ccccn1 do in these assays?
Wnt bcat act: 56.9*; esBAF inh: 35.7; rRNA inh HTS: 0.4; AF4-AF9 inh: 0.3

What do the screens show for `CC(O)(c1ccc(F)c(F)c1)c1nc(-c2ccccc2)cs1` (stereo not drawn)?
Wnt bcat act: -2.7; esBAF inh: -0.4; rRNA inh HTS: -30.5; AF4-AF9 inh: -7.6

What do the screens show for `CCCCCCCCCCCCCCCC[n+]1ccc(/C=N/O)cc1`?
Wnt bcat act: -9.5; MITF TRPM1 HTS: -76.2; rRNA inh HTS: -37.1*; AF4-AF9 inh: 4.5

How did COC(=O)c1cc(/C=C/c2ccccc2)[nH]n1 do in these assays?
Wnt bcat act: 5.6; MITF TRPM1 HTS: 66.5; esBAF inh: 60.8*; rRNA inh HTS: 10.1; AF4-AF9 inh: 5.1

What do the screens show for `NNC(=O)c1oc2nc(-c3ccco3)cc(-c3ccco3)c2c1N`?
Wnt bcat act: 0.3; rRNA inh HTS: -14.4*; AF4-AF9 inh: 1.6

Results for c1ccc(-c2noc(C34CC5CC(CC(C5)C3)C4)n2)nc1 ?
MITF TRPM1 HTS: 44.4; esBAF inh: 53.4*

How did COc1cccc(CN2CCN(C(=O)c3cc(-c4cccnc4)nc4ccc(C)cc34)CC2)c1 do in these assays?
Wnt bcat act: -1.6; MITF TRPM1 HTS: 2.5; rRNA inh HTS: -27.4*; AF4-AF9 inh: 5.6

How did Cc1oc(-c2ccc(-c3ccccc3)cc2)nc1CN(C)C1CCOC1 (stereo not drawn) do in these assays?
Wnt bcat act: -0.3; MITF TRPM1 HTS: 46.8; esBAF inh: 34.7; rRNA inh HTS: -23.0*; AF4-AF9 inh: 12.1

What do the screens show for `CS(=O)(=O)N1CCC(C(=O)Nc2ccc(F)cc2)CC1`?
Wnt bcat act: -1.4; MITF TRPM1 HTS: -3.3; esBAF inh: 0.8; rRNA inh HTS: 8.4; AF4-AF9 inh: -12.6

What do the screens show for `c1nc(C2CCCCC2)cc2cc3c(cc12)OCO3`?
Wnt bcat act: 4.9; MITF TRPM1 HTS: 64.6; esBAF inh: 50.7*; rRNA inh HTS: -32.7; AF4-AF9 inh: 1.3

How did Cc1cccnc1Nc1nc(-c2ccc(F)cc2)cs1 do in these assays?
Wnt bcat act: -3.8; esBAF inh: inconclusive; rRNA inh HTS: -11.5; AF4-AF9 inh: 2.8

What do the screens show for `Cc1ccc(NC(=O)c2snc3ccc(Cl)cc23)cc1C`?
Wnt bcat act: 48.5*; MITF TRPM1 HTS: 45.3; rRNA inh HTS: -3.1; AF4-AF9 inh: 0.9

Results for O=C(CSc1nnc(-c2ccncc2)o1)Nc1cccc(F)c1 ?
Wnt bcat act: 23.4; MITF TRPM1 HTS: 63.1; esBAF inh: 56.2*; rRNA inh HTS: 0.6; AF4-AF9 inh: 2.6

How did COC(=O)c1cccc(-n2c(C)cc(O)cc2=O)c1 do in these assays?
Wnt bcat act: -2.9; rRNA inh HTS: 9.1

Results for Fc1ccc(-c2nnc(-c3ccc4ccccc4c3)o2)cc1 ?
Wnt bcat act: -3.0; MITF TRPM1 HTS: 1.5; esBAF inh: 6.9; rRNA inh HTS: -6.9*; AF4-AF9 inh: 2.7

How did c1csc(-c2ccc(N3CCOCC3)nn2)c1 do in these assays?
Wnt bcat act: 33.5*; MITF TRPM1 HTS: 1.4; esBAF inh: -41.4; rRNA inh HTS: 9.7; AF4-AF9 inh: -1.2

High-throughput results deposited in PubChem by Broad Institute.
